About 1,100 (1.7%) of roughly 63,000 compounds were called active. Shown is part of a subset that was picked to be rich in actives. Potency and affinity values are given separately. A number with no mark means an inactive call.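 Rule for the calls: active = compounds whose percent cytotoxicity in the single-dose primary screen, scaled between solvent and toxic-drug controls, exceeds 50; inactive = the rest.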
Experiment: cytotoxicity in KRAS-transformed pancreatic duct cells, primary screen, cell-based, fluorescence, HTS (AID 431);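 note: 0% = DMSO solvent wells and 100% = doxorubicin-treated wells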
Details: HPDE-C7K KRASV12 cells, Alamar Blue viability, 48 h; at 10 µM; stronger effect = higher value

Row | SMILES | cytotoxicity
1 | CCOc1ccc2noc3c2c1C(=O)c1ccccc1-3 | 23.3%
2 | Cn1c(-c2ccc3c(c2)OCO3)cnc1NCc1cccc(Cl)c1 | 63.6% (active)
3 | Cc1cc(C(=O)NCCCN2CCOCC2)n(-c2ccccc2)n1 | -11.4%
4 | CCOc1cc(N2CCOCC2)c(OCC)cc1NC(=O)CN1CCc2ccccc2C1 | 9.3%
5 | Cc1ccc(S(=O)(=O)CC(c2ccccc2)N2CCOCC2)cc1 (centres undefined) | -3.6%
6 | COc1cccc2cc(C(=O)Nc3cccnc3N3CCOCC3)c(=O)oc12 | 7.3%
7 | CCOC(=O)c1ccccc1NC(=O)Cn1c(-c2nonc2N)nc2ccccc21 | 58.5% (active)
8 | COc1cccc(NC(=O)CSC2=C(C#N)C(c3ccco3)C3=C(CCCC3=O)N2)c1 (centres undefined) | 15.3%
9 | COc1cccc(C2=NOC(C(=O)NC(C)C)C2)c1 (centres undefined) | -9.8%
10 | COC(=O)c1ccc(C)c(NC(=O)CN(c2ccc3c(c2)OCO3)S(C)(=O)=O)c1 | -3.2%
11 | O=S(=O)(NCCO)c1cccc2cccnc12 | -9.3%
12 | CCc1nc(NCC2CCCO2)c2oc3ccccc3c2n1 (centres undefined) | -29.3%
13 | Cc1cc(N2C(=O)C(=O)/C(=C(/O)c3ccc(Cl)cc3)C2c2cccc(Br)c2)no1 (centres undefined) | 60.6% (active)
14 | Cc1cc(N2CCN(c3cccc(C(F)(F)F)c3)CC2)n2ncnc2n1 | -14.7%
15 | CCOc1ccc2[nH]c(=O)c(CN(Cc3cccs3)C(CC)c3nnnn3C(C)(C)CC)cc2c1 (centres undefined) | 30.4%
16 | CCCSc1nnc(NC(=O)Nc2ccccc2)s1 | -9.2%
17 | COC(=O)c1ccc(C2C(C#N)=C(N)Oc3cc(C)n(C)c(=O)c32)cc1 (centres undefined) | -10.1%
18 | CCCC(=O)Nc1nnc(-c2ccc(Cl)s2)o1 | -1.5%
19 | CCOC(=O)CC(=O)Nc1nnc(C(C)C)s1 | -20.6%
20 | O=C1CC(C(=O)Nc2ccccc2C(=O)O)C(c2ccccc2)O1 (centres undefined) | -6.7%
21 | Cc1nnc(SCC(=O)Nc2ncc(Cc3ccc(F)cc3)s2)n1N | -4.8%
22 | CN1CCN(c2nc(-c3cccs3)cc(C(F)(F)F)n2)CC1 | 3.2%
23 | Cc1nc(SCC(=O)N2CCCc3ccccc32)c2oc3ccccc3c2n1 | -19.9%
24 | CCc1nnc(NC(=O)c2cccc(C(=O)Nc3nnc(CC)s3)n2)s1 | 53.1% (active)
25 | CCSc1nnc(NC(=O)c2cccs2)s1 | 22.4%
26 | CCc1nnc(NC(=O)CN2CCN(c3ccccc3OC)CC2)s1 | -2.9%
27 | Cc1cccc(NC(=O)c2cc3c(n(-c4ccccc4)c2=O)CCCC3=O)n1 | 20%
28 | O=C(NC1CCCc2ccccc21)C1CCC(CNc2c(N3CCOCC3)c(=O)c2=O)CC1 (centres undefined) | -5%
29 | COc1ccc2nc(NC(=O)C3CCN(S(=O)(=O)c4cnc[nH]4)CC3)sc2c1 | 14.5%

From PubChem BioAssay AID431 (Sanford-Burnham Center for Chemical Genomics, 2006)
